Consider 35 sequences from the supplement of paper PMC3545927.

The list shows a part of the results. How many sequences the whole screen found active is unknown.

In this experiment the target is furin, P09958. The experiment can be described thus: furin cleavage Z-score vs untreated control; higher = more cleavage, active = 3.5 or more, inactive = 1 or less, 8 variable residues between constant flanks. In short, it runs like this:
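Magnetic beads held 8-mer peptides by the N-terminus, each fused to a cDNA oligonucleotide, and purified furin was added for 7.5, 15 or 30 min. Released DNA was sequenced after PCR adapter tagging. The cleavage Z-score is the log count relative to furin-free reactions, lowess-adjusted and divided by median absolute deviation.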
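Also: purified furin at 1:10 enzyme:substrate in 50 mM HEPES pH 7.5.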

Chain of furin, P09958 (P09958 whole entry, the tested form may be a part): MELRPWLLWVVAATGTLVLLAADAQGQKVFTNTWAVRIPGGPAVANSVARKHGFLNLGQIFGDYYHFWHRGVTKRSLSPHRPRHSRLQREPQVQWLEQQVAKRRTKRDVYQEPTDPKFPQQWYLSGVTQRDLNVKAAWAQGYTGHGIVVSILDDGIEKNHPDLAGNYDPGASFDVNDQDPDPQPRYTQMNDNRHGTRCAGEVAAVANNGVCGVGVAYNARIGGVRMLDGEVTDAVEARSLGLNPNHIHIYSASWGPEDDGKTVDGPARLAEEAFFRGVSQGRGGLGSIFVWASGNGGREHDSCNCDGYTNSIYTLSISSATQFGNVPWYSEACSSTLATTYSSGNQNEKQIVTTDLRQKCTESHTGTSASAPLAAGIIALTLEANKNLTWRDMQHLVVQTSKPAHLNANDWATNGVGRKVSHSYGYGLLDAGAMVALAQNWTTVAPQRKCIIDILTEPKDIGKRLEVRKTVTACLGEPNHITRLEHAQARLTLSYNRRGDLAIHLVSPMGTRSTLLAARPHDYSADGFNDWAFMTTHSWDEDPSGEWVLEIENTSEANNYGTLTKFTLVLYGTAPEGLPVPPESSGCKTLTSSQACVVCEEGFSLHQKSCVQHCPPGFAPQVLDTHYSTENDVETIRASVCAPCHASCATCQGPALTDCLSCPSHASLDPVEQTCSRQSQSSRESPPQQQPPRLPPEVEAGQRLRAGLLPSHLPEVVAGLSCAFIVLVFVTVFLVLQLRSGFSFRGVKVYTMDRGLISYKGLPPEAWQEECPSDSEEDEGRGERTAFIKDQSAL

For CAMEECSQHSAGNASASA [HC1777], the “furin cleavage Z-score” value by setting is: (7.5 min) 2.1; (15 min) 0.565 (inactive); (30 min) 0.168 (inactive).
The like results for CAPPEELKFQAGNASASA [NG7] were, in that order, -0.102 (inactive), -1.12 (inactive) and 0.127 (inactive).
For CARANRIVNAAGNASASA [FS-2392], the “furin cleavage Z-score” value (7.5 min) was 0.0348 (inactive), the “furin cleavage Z-score” value (15 min) is -1.24 (inactive) and the “furin cleavage Z-score” value (30 min) is -1.84 (inactive).
The like results for CATFWAKHMWAGNASASA [HC1040] were, in that order, 0.313 (inactive), -0.474 (inactive) and 0.00738 (inactive).
As for CARLRRILEVAGNASASA [FS-2433], the “furin cleavage Z-score” value reads like this: (7.5 min) -1.97 (inactive); (15 min) -0.173 (inactive); (30 min) 0.88 (inactive).
For CARLRRTMLVAGNASASA [FS-2996] the same measures were 0.457 (inactive), -0.166 (inactive) and 0.463 (inactive).
As for CARLHRFDSQAGNASASA [FS-2569], the “furin cleavage Z-score” value was -0.521 (inactive) (7.5 min), 0.134 (inactive) (15 min) and 0.911 (inactive) (30 min).
Consider CARLRRRASQAGNASASA [FS-2995], for which the “furin cleavage Z-score” value reads like this: (7.5 min) 2.66; (15 min) 4.61 (active); (30 min) 4.94 (active).
As for CARLRRASWVAGNASASA [FS-3197], the “furin cleavage Z-score” value was 1.44 (7.5 min), 1.96 (15 min) and 4.56 (active) (30 min).
With CASAPPGDPPAGNASASA [HC1544], the “furin cleavage Z-score” value was -0.56 (inactive) (7.5 min), -0.28 (inactive) (15 min) and -0.205 (inactive) (30 min).
On to CAQARRFRRSAGNASASA [FS-844], for which the “furin cleavage Z-score” value (7.5 min) is 14.3 (active), the “furin cleavage Z-score” value (15 min) is 14.1 (active) and the “furin cleavage Z-score” value (30 min) was 9.61 (active).
On to CAAPRRPRRPAGNASASA [FS-116], for which the “furin cleavage Z-score” value was 0.169 (inactive) (7.5 min), 0.142 (inactive) (15 min) and 0.528 (inactive) (30 min).
With CAAPRRFRRSAGNASASA [FS-399], the “furin cleavage Z-score” value (7.5 min) is 9.1 (active), the “furin cleavage Z-score” value (15 min) is 8.32 (active) and the “furin cleavage Z-score” value (30 min) is 8.51 (active).
The like results for CAAPERERRSAGNASASA [FS-215] were, in that order, 8.78 (active), 11.7 (active) and 7.74 (active).
On to CAFVQRFRRSAGNASASA [FS-236], for which the “furin cleavage Z-score” value reads like this: (7.5 min) 11.9 (active); (15 min) 11.2 (active); (30 min) 9.2 (active).
The like results for CAALGLERRSAGNASASA [FS-1444] were, in that order, -0.628 (inactive), -0.614 (inactive) and 0.553 (inactive).
For CADEEVVTSTAGNASASA [HC2292] the same measures were 1.62, 0.883 (inactive) and 1.1.
For CATTPCSGSPAGNASASA [HC1939] the same measures were 0.991 (inactive), -1.49 (inactive) and 0.61 (inactive).
With CAEVSCHRPSAGNASASA [HC2357], the “furin cleavage Z-score” value (7.5 min) was 0.821 (inactive), the “furin cleavage Z-score” value (15 min) is 0.257 (inactive) and the “furin cleavage Z-score” value (30 min) is -0.805 (inactive).
For CAVVCCSMDYAGNASASA [HC2071] the same measures were -0.0968 (inactive), 0.0602 (inactive) and -0.172 (inactive).
Take CATTECSGSWAGNASASA [HC1872]: the “furin cleavage Z-score” value reads like this: (7.5 min) -0.691 (inactive); (15 min) -0.533 (inactive); (30 min) -0.721 (inactive).
Take CANNHVYRRSAGNASASA [FS-834]: the “furin cleavage Z-score” value reads like this: (7.5 min) 2.73; (15 min) 4.48 (active); (30 min) 3.35.
With CAMEECSNHLAGNASASA [HC1741], the “furin cleavage Z-score” value (7.5 min) is -0.217 (inactive), the “furin cleavage Z-score” value (15 min) came to 1.15 and the “furin cleavage Z-score” value (30 min) is 0.956 (inactive).
The like results for CAALARKMIGAGNASASA [HC622] were, in that order, -0.391 (inactive), -0.298 (inactive) and -0.269 (inactive).
The like results for CAALIRKLRDAGNASASA [FS-1303] were, in that order, 10.1 (active), 10.2 (active) and 7.71 (active).
For CAALARSHRDAGNASASA [FS-1183], the “furin cleavage Z-score” value runs as follows: (7.5 min) 3.5 (active); (15 min) 2.5; (30 min) 3.98 (active).
As for CAACARKFRDAGNASASA [FS-1], the “furin cleavage Z-score” value is 0.95 (inactive) (7.5 min), -0.474 (inactive) (15 min) and -0.446 (inactive) (30 min).
Consider CAEMEVPCHRAGNASASA [HC2446], for which the “furin cleavage Z-score” value by setting is: (7.5 min) 1.88; (15 min) 3.24; (30 min) 0.262 (inactive).
The like results for CAGKARARRTAGNASASA [FS-782] were, in that order, 7.77 (active), 7.95 (active) and 6.06 (active).
For CAKPTLHGPTAGNASASA [HC968] the same measures were 0.718 (inactive), 0.412 (inactive) and -0.00703 (inactive).
For CAELTPAETTAGNASASA [HC925] the same measures were -0.725 (inactive), 0.302 (inactive) and -0.347 (inactive).
For CAAPTRARRTAGNASASA [FS-1111], the “furin cleavage Z-score” value is 9.32 (active) (7.5 min), 8.24 (active) (15 min) and 6.87 (active) (30 min).
Turning to CAVLVLNPSVAGNASASA [HC786], the “furin cleavage Z-score” value is 1.78 (7.5 min), -1.12 (inactive) (15 min) and 0.0915 (inactive) (30 min).
For CAEVVTQTWVAGNASASA [HC159], the “furin cleavage Z-score” value runs as follows: (7.5 min) -0.939 (inactive); (15 min) 1.5; (30 min) 1.45.
The like results for CAMEETSQHLAGNASASA [HC16] were, in that order, 0.191 (inactive), 1.87 and 1.08.
